Inconclusive results are not listed. Active and inactive are the calls of the source. Unless noted, calls come from the whole dose curve; as a rule, active = well fitted curve in the direction sought with a large enough effect in the repeat runs; inconclusive = weak or mixed curves; inactive = no such curve, though single readings can be large; an effect the other way counts as inactive or inconclusive.
What was measured:
[1] = qHTS assay for small molecule agonists of the p53 signaling pathway (AID 651631; calls by dose curve; note: nearly all actives have a fitted effect of over 15% in size)
Method in brief: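 Agonist mode screen using a stably integrated beta-lactamase gene under p53 response elements in HCT-116 cells. Compound exposure lasts 16 h at 37 °C; fluorescence intensity is measured following 2 h FRET substrate loading.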

[2] = qHTS assay for small molecule agonists of the p53 signaling pathway - cell viability (AID 651633; calls by dose curve;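 note: p53RE-bla HCT reporter cells with a stable beta-lactamase p53 reporter; series mostly up to about 83 µM; nearly all actives have a fitted effect of over 30% in size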)
Method in brief: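 p53RE-bla cells, seeded at 4,000 per well and rested 5 h at 37 C/5% CO2, received compounds in DMSO for 16 h at 37 C. CellTiter-Glo was then added, and luminescence was read after 30 min at room temperature to gauge cytotoxicity.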

[3] = qHTS assay for small molecules that induce genotoxicity in human embryonic kidney cells expressing luciferase-tagged ATAD5 - cell viability (AID 651634; calls by dose curve; note: nearly all actives have a fitted effect of over 25% in size)
Method in brief: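 15.5 hr compound or vehicle exposure of HEK293T cells expressing luciferase-tagged ATAD5 at 37C; live-cell protease activity is read by fluorescence after 30 min of CellTiter-Fluor.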

[4] = qHTS assay for small molecule disruptors of the mitochondrial membrane potential - cell viability (AID 720634; calls by dose curve;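 note: human HepG2 liver cancer cells; series mostly up to about 83 µM; nearly all actives have a fitted effect of over 20% in size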)
Method in brief: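 In this qHTS format, HepG2 cells plated overnight were pinned with compound, incubated 1 hr, and assayed for ATP luminescence with CellTiter-Glo after m-MPI dye addition.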

[5] = qHTS assay to test for compound auto fluorescence at 535 nm (green) in HepG2 cells (AID 720675)
[6] = qHTS assay to test for compound auto fluorescence at 460 nm (blue) in HEK293 cells (AID 720678)
Method in brief: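 Intrinsic compound fluorescence is recorded in live HEK293 cultures after overnight incubation at 37C, 5% CO2, using excitation 405 nm and emission 460 nm. Values are referenced to triamterene.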

[7] = qHTS assay to test for compound auto fluorescence at 590 nm (red) in HEK293 cells (AID 720679)
Method in brief: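 Red autofluorescence, HEK293 cells: 2,000 cells/well; attach 4-5 hr 37C; add 23 nL cpd or DMSO; incubate o/n 37C 5% CO2; read Ex540/Em590; Rose Bengal sodium reference.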

[8] = qHTS assay to test for compound auto fluorescence at 535 nm (green) in HEK293 cells (AID 720680)
[9] = qHTS assay to test for compound auto fluorescence at 535 nm (green) in HEK293 cell free culture (AID 720682)
Method in brief: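 No cells present: wells hold DMEM supplemented with 10% FBS, into which compound or vehicle is pinned. Green emission is then recorded (485 nm excitation, 535 nm emission) and scaled to fluorescein.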

[10] = qHTS assay to test for compound auto fluorescence at 590 nm (red) in HEK293 cell free culture (AID 720683)
Method in brief: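 Tox21 10K library compounds were pinned into cell-free DMEM with 10% FBS and fluorescence was read at excitation 540 nm. Activity is expressed as Rose Bengal sodium equivalency.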

[11] = qHTS assay to test for compound auto fluorescence at 590 nm (red) in HepG2 cell free culture (AID 720684)
Method in brief: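 Ex 540 / Em 590 nm read of compound in cell-free MEM (10% FBS). Rose Bengal sodium reference.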

[12] = qHTS assay to test for compound auto fluorescence at 460 nm (blue) in HepG2 cell free culture (AID 720685)
Method in brief: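 Cell-free plates of MEM plus 10% FBS received 23 nL compound or DMSO vehicle; blue-channel (405/460 nm) intensity scored against triamterene as reference fluorophore.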

[13] = qHTS assay to test for compound auto fluorescence at 535 nm (green) in HepG2 cell free culture (AID 720686)
[14] = qHTS assay to test for compound auto fluorescence at 460 nm (blue) in HepG2 cells (AID 720687)
Method in brief: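 Cells (2,000/well in MEM with 10% FBS) attached overnight at 37 C, then were exposed to compound or DMSO for 1 hr at 37 C, 5% CO2. Fluorescence read at Ex/Em 405/460 nm, expressed as triamterene-equivalent signal.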

[15] = target: Glucocorticoid receptor (Homo sapiens) (UniProt P04150); test: qHTS assay to identify small molecule agonists of the glucocorticoid receptor (GR) signaling pathway (AID 720691; active = well fitted activation curve with a large enough effect in the signal ratio in the repeat runs, not every such curve was filed as active; the % refers to the signal ratio)
Sequence of Glucocorticoid receptor (Homo sapiens) (P04150 whole entry, looked up): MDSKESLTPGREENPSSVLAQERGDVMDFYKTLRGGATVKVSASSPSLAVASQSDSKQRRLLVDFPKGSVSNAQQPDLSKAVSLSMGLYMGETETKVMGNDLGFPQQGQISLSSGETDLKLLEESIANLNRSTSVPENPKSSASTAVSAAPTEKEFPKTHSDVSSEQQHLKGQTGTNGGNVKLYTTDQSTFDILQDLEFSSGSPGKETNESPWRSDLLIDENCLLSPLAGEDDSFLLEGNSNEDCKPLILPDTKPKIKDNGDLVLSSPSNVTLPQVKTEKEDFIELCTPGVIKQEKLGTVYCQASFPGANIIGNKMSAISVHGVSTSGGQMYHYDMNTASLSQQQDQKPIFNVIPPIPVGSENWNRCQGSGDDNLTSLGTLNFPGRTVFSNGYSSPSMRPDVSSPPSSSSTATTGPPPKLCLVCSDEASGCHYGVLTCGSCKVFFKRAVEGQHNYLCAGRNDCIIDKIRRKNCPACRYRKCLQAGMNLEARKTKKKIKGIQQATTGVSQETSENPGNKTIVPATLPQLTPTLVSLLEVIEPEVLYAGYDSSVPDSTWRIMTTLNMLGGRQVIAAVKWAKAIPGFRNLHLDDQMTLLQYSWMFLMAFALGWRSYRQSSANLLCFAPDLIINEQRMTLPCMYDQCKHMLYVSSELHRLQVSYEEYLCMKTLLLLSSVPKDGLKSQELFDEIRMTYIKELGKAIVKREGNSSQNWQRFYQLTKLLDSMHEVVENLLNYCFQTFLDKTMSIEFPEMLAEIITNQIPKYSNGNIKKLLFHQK
Method in brief: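 Measures GR pathway activation through a GRE-beta-lactamase reporter stably integrated in HeLa cells, with 18 h compound treatment at 37 C and fluorescence detection using a FRET substrate.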

[16] = target: Glucocorticoid receptor (Homo sapiens) (UniProt P04150); test: qHTS assay to identify small molecule antagonists of the glucocorticoid receptor (GR) signaling pathway (AID 720692; active = well fitted inhibition curve with a large enough effect in the signal ratio in the repeat runs, not every such curve was filed as active; the % refers to the signal ratio)
Method in brief: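 Tox21 10K library screened in concentration-response for blockade of dexamethasone (5 nM final)-induced GRE-bla reporter activity in HeLa cells; 18 h treatment, fluorescence read.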

[17] = qHTS assay for small molecules that induce genotoxicity in human embryonic kidney cells expressing luciferase-tagged ATAD5 (AID 651632); note: nearly all actives have a fitted effect of over 15% in size
Method in brief: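 Concentration-response screen for ATAD5 upregulation in HEK293T luciferase reporter cells; 16 hr treatment at 37C, then luminescence after 30 min with Amplite at room temperature.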

[18] = qHTS assay to test for compound auto fluorescence at 590 nm (red) in HepG2 cells (AID 720674)
Method in brief: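 Compound auto-fluorescence is scored relative to Rose Bengal sodium, measured at 540/590 nm in live HepG2 cultures after 1 hr compound contact (37 C, 5% CO2).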

[19] = qHTS assay to test for compound auto fluorescence at 460 nm (blue) in HEK293 cell free culture (AID 720681)
Method in brief: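 Test compounds were pinned into cell-free culture medium (DMEM with 10% FBS) and fluorescence was read directly at Ex/Em 405/460 nm. Signals were expressed as fluorescence equivalents of triamterene, with DMSO vehicle as control.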

[20] = qHTS assay for small molecule disruptors of the mitochondrial membrane potential (AID 720635)
Method in brief: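 HepG2 cells (2,000/well) attached overnight at 37C, then took compound for 1 hr at 37C, 5% CO2. Mito-MPS dye was added for 30 min; fluorescence was read at 490/535 nm (monomers) and 540/590 nm (aggregates).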
% is set by controls: 0 for no effect and ±100 for the full control effect.

O=C(O)Cc1ccc(-c2ccccc2)cc1
inactive: Potency [1] | Potency [2] | Potency [3] | Potency [4] | fluorescence, % of fluorescein control [5] -0.0175% [at 18.6 µM] | fluorescence, % of triamterene [6] -0.322% [at 18.6 µM] | fluorescence, % of fluorescent control [7] -0.147% [at 18.6 µM] | fluorescence, % of fluorescein [8] -0.0578% [at 18.6 µM] | activity change [9] -0.0541% [at 18.6 µM] | fluorescence, % of fluorescent control [10] 0.0962% [at 18.6 µM] | fluorescence, % of Rose Bengal [11] -0.0701% [at 18.6 µM] | fluorescence, % of fluorescent control [12] -0.109% [at 18.6 µM] | fluorescence, % of fluorescein control [13] -0.0983% [at 18.6 µM] | fluorescence, % of fluorescent control [14] -0.1% [at 18.6 µM] | Potency [15] | Potency [16]

O=S1OCCO1
inactive: Potency [17] | Potency [2] | Potency [3] | outcome [18] | outcome [5] | Potency [6] | outcome [8] | outcome [9] | outcome [10] | outcome [11] | Potency [12] | outcome [13] | Potency [14]

NC(=O)Cn1c(=O)cc(CCN2CCN(c3nccc4sccc34)CC2)c2ccc(F)cc21
inactive: Potency [17] | Potency [2] | Potency [3] | Potency [4] | outcome [18] | outcome [5] | Potency [6] | outcome [7] | outcome [8] | Potency [19] | outcome [9] | outcome [10] | outcome [11] | Potency [12] | outcome [13] | Potency [14] | Potency [15] | Potency [16]

N#C/C(=C1\SCC(c2ccccc2Cl)S1)n1ccnc1 (configuration not stated)
inactive: Potency [17] | Potency [2] | Potency [3] | Potency [20] | outcome [18] | outcome [5] | Potency [6] | outcome [7] | outcome [8] | outcome [9] | outcome [10] | outcome [11] | Potency [12] | outcome [13] | Potency [14] | Potency [15]

CN(C)C(=O)Nc1ccc(Oc2ccc(Cl)cc2)cc1
inactive: Potency [17] | Potency [2] | Potency [3] | Potency [4] | outcome [18] | outcome [5] | Potency [6] | outcome [7] | outcome [8] | outcome [9] | outcome [10] | outcome [11] | Potency [12] | outcome [13] | Potency [14]

O=C(O)c1cccnc1C(=O)O
inactive: Potency [17] | Potency [2] | Potency [3] | Potency [4] | outcome [18] | outcome [5] | outcome [8] | Potency [19] | outcome [9] | outcome [10] | outcome [11] | Potency [12] | outcome [13] | Potency [14]

CCOc1cc(N)c(Cl)cc1C(=O)NCC1CN(Cc2ccc(F)cc2)CCO1 (configuration not stated)
inactive: Potency [17] | Potency [2] | Potency [3] | Potency [4] | outcome [18] | outcome [5] | Potency [6] | outcome [7] | outcome [8] | Potency [19] | outcome [9] | outcome [10] | outcome [11] | Potency [12] | outcome [13] | Potency [14] | Potency [15] | Potency [16]

NCC1CCCC(CN)C1 (configuration not stated)
inactive: Potency [17] | Potency [2] | Potency [3] | Potency [20] | outcome [18] | outcome [5] | outcome [7] | outcome [8] | Potency [19] | outcome [9] | outcome [10] | outcome [11] | Potency [12] | outcome [13] | Potency [14] | Potency [15] | Potency [16]

Reference: PubChem BioAssay (Tox21)
